In ChEMBL document CHEMBL3988442, “University of Dundee, Small-Polar-MMV Screening Library” (2021):
Among all 48,000 compounds or so, about 13,000 (27%) showed an effect of 50% or more. Some of the results follow.

The molecules below were run on Wolbachia pipientis (assay: Anti-Wolbachia Cell-Based Screen). Conditions: 5 µM.
Assay type: functional
Parameters: scale not given: in the data most compounds retested in dose-response had high values

SMILES | Percent Effect
O=C(NC1CCN(c2ccc(-c3ccccc3F)nn2)C1)c1cc[nH]n1 (stereo unspecified) | 3.887%
COc1ccc(-c2noc(C3CCS(=O)(=O)C3)n2)cc1OC (stereo unspecified) | -2.853%
O=C(CSCC1CC1)N1CCC2(CCCN(C3CCOCC3)C2=O)C1 (stereo unspecified) | 90.41%
COC(=O)c1sccc1S(=O)(=O)NCC1(O)CCOc2ccccc21 (stereo unspecified) | -4.679%
CC(C)CCN1C[C@H]2C[C@H](C(=O)N3CCCC3)[C@@H](C1)O2.O=C(O)C(F)(F)F | 103.2%
CN(C)S(=O)(=O)N1C[C@H]2CCC[C@@]2(COCC2CCOCC2)C1 | -9.423%
CC(C)(O)CNC(=O)c1sccc1Br | 4.512%
c1ccc(-c2nc(CN3CCOC(Cn4cccn4)C3)co2)cc1 (stereo unspecified) | 93.62%
Cc1cccc(NC(=O)c2cccc(OCc3nnnn3C)c2)n1 | 73.29%
O=C(NC[C@H]1OC[C@@H](NC2CCCCC2)[C@@H]1O)c1cccs1 | 2.272%
CN(C)C(=O)COC1COC2(CCN(CC3CCOCC3)CC2)C1.O=C(O)C(F)(F)F (stereo unspecified) | 121.3%
CC(C)NC(=O)CNC(=O)OC(C)(C)C | -14.72%
Nc1cc(CCCNC(=O)NC2CC2)nn1-c1ccccc1 | -28.53%
O=C1CC2(CCN(S(=O)(=O)C3CC3)C2)CN1c1cncnc1 (stereo unspecified) | 7.231%
CC(C(=O)NCc1cccc(N2CC=CC2)c1)n1cccn1 (stereo unspecified) | -4.465%
O=c1cc(CN2CCCC2)nc2n1CCCN(CC1CCOCC1)C2 | 2.964%
CCN(CC)C(C)CNC(=O)c1cccnc1Oc1cccnc1 (stereo unspecified) | -104.8%
CN1CC(=O)N(c2cccnc2)CC12CCN(C(=O)c1cccn1C)C2.O=C(O)C(F)(F)F.O=C(O)C(F)(F)F (stereo unspecified) | 108.5%
O=c1c2ccccc2nc2n1CCC2O (stereo unspecified) | 1.424%
O=C(CC1CC1)N1CCC(O)(CN2CCN(c3ccccc3)CC2)C1 (stereo unspecified) | 113.7%
COc1ccccc1CC1CCCN(CC(=O)NC2CC2)C1 (stereo unspecified) | 10.43%
CCc1nsc(NC2CC(=O)N(C(C)(C)C)C2)n1 (stereo unspecified) | -4.433%
CCOC(=O)CN1CCC(NC(=O)OC(C)(C)C)CC1 | -0.4465%

SMILES | Percent Effect
COc1ccc2c(=O)n(CC3CC3)ccc2c1OC | 8.638%
O=C(CSc1nccc(-c2ccc3c(c2)OCO3)n1)N1CCOCC1 | 110.7%
COC(=O)N1C[C@H]2CC[C@@H]1CN(Cc1cscn1)C2 | -5.87%
CC(C)c1nc(C2CCCN2C(=O)c2ccc3nncn3c2)no1 (stereo unspecified) | -6.434%
CC(C)=CCC1(C(=O)O)CCCN(c2cc(N)ncn2)C1 (stereo unspecified) | -4.514%
O[C@@H]1CN(Cc2ccncc2)C[C@H]1Oc1ccccc1 | 125.9%
CCc1nc(C2CCCN2C(=O)CCc2nc(C3CC3)no2)no1 (stereo unspecified) | 115.8%
Fc1cnc(N2CCn3cc(CNc4ccccn4)nc3C2)nc1.O=C(O)C(F)(F)F.O=C(O)C(F)(F)F | -14.44%
CSc1cccc(CC(=O)N[C@@H]2CCNC[C@H]2O)c1 | -1.267%
CN(CC(=O)N1CCCC1Cn1cccn1)c1cnccn1 (stereo unspecified) | -3.712%
O=C(CCCOc1cccc(F)c1)N1CCCC(n2cncn2)C1 (stereo unspecified) | 133%
CN1CCN(S(C)(=O)=O)c2ccc(F)cc21 | -0.158%
Cc1nc[nH]c1CN1CCC(C2CCN(CCc3ccccc3)C2)CC1 (stereo unspecified) | -8.62%
CS(=O)(=O)CCC(=O)N1CCC2(CCCN(C3CCOCC3)C2=O)C1 (stereo unspecified) | -5.583%
COCc1cc(N(Cc2ccsc2)C2CC2)n2ncnc2n1 | -20.66%
CCNc1ncc(CN2C[C@@H](CN3CCC(CO)CC3)[C@@H](CO)C2)cn1 | 12.05%
c1ccc(CCN2CCN(c3ccc4nncn4n3)CC2)cc1 | 80.05%
COc1cc(CO)ccc1OCc1nc(C2CC2)no1 | 5.46%
CCS(=O)(=O)N1CCC2(CCCN(Cc3cc(OC)ccc3F)C2)C1 (stereo unspecified) | -8.238%
O=C1NCCN(Cc2ccccc2)C1CC(=O)N1CCc2n[nH]cc2C1 (stereo unspecified) | -21.59%
CC(NCCN1CCN(C(=O)C2CCCC2)CC1)c1ccccn1 (stereo unspecified) | 4.295%
OCCn1cc(CN2CCN(CCOc3ccccc3F)CC2)cn1 | 2.742%
O=C(Nc1cnc(Oc2ccccc2)nc1)C1CC1 | 12.01%
